This note sets out measurements from PubChem BioAssay AID1345085 (National Center for Advancing Translational Sciences (NCATS), 2018).

Inconclusive results are not listed. Active and inactive are the calls of the source. The call rests on the fitted dose curve; in most records, active means well fitted cell-killing curve with a large enough effect; inconclusive means small, poorly fitted or top-dose-only effect, or effect the other way; inactive means no such curve, though single readings can be large or run the other way.

This assay deals with Hek293T. As to the kind of experiment: Confirmatory qHTS for gynecologic anti-cancer compounds from libraries of approved drugs and bioactive compounds. Further: nearly all actives have a fitted effect of over 55% in size. Conditions: gynecologic cancer cell panel viability, ATPlite luminescence, 48 h; series mostly up to 57.6 µM. An outline of the steps: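 Viability is measured as ATP-dependent luciferase light using ATPlite, read 15 min after reagent addition at room temperature. Compounds, in DMSO, span 57.5 uM down to 0.977 nM over 11 threefold steps for 48 h.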
Potency means the concentration at half of the fitted maximal effect.

With `C[C@H]1CCC/C=C/C2C[C@H](O)C[C@H]2[C@H](O)/C=C/C(=O)O1` (stereo partly drawn), the Potency is 1.09 µM (active).
Take `CCNC(=O)C[C@@H]1N=C(c2ccc(Cl)cc2)c2cc(OC)ccc2-n2c(C)nnc21`: the Potency entry is “inactive”.
With `C=C(C)[C@H]1Cc2c(ccc3c2O[C@@H]2COc4cc(OC)c(OC)cc4[C@@H]2C3=O)O1`, the Potency was 0.432 µM (active).
